# Mito fusion act: inhibitors of mitochondrial division or activators of mitochondrial fusion; S. cerevisiae fusion-defective mutant growth rescue, CellTiterGlo 48 h; Potency, µM (doses to about 46.1 µM), most hits filed as activators; actives 0.23% (n = 320,000); note: nearly all actives have a fitted effect of over 45% in size
#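 Read-out: ATP-based luminescence (CellTiterGlo, 10 min ambient) reporting growth of fusion-defective ts yeast after 48 hours at 37C on glycerol/ethanol YPEG medium in the presence of compound.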
# IL-2 act: activates IL-2 in a cell-based reporter assay. IL-2 activation reporter assay, cell-based qHTS; stimulated with anti-CD3/CD4/CD28 beads; in transgenic mouse T cells. activation, % (series mostly up to about 46 µM). actives 0.065% (n = 360,000). AID 652025; in the data active = activation above about 50%; inconclusive = mostly about 30% to 49%
#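 First, unstimulated transgenic mouse T cells were exposed to compound for 60 min. Next, anti-CD3/anti-CD4-coated beads with anti-CD28 were added. Finally, after 18 h at 37 degrees C, EGFP and DsRed were imaged.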
# p53 reactivator: mutant p53 re-activation in reporter cells. actives 0.063% (n = 320,000). H1299 p53-A138V BP100-luciferase reporter, luminescence, 24 h. Potency, µM (top dose mostly 92.2 µM), actives largely listed as activators; note: nearly all actives have a fitted effect of over 45% in size
#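 H1299 (p53-null), stable ts p53-A138V + BP100-Luc; 1000 cells/well, Opti-MEM/10% FBS; cpd 4 pt, 1:5; 24 h, 37 deg C, 5% CO2; detection reagent 10 min RT; luminescence.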
# BRCA1 expr up: BRCA1 expression activation; Potency, µM (titrated, usually from 46.1 µM), hits mostly activators; actives 1.1% (n = 380,000); AID 624202; MCF7-BRCA1-FFLuc reporter, luminescence, 48 h; response scale: scaled: vehicle 0%, 10 µM genistein 100%; note: nearly all actives have a fitted effect of over 80% in size
#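 Reporter cells (MCF7, BRCA1 promoter-firefly luciferase) received library compounds across a concentration series for 48 h. End-point luminescence was measured and concentration-effect curves derived after normalization.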
# TCR activator: activators of T cell receptors. Potency, µM (doses to about 9.22 µM), hits mostly activators. primary human leukocytes, anti-CD3, IL-2 HTRF, 48 h. 330,000 tested, under 10 active
#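 Primary human leukocytes receive a-CD3 beads and test compound and are incubated 48 hr. Secreted IL-2 is then assayed by HTRF, measuring 665nm acceptor emission after 320nm excitation of the europium donor.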
# Hits are given with their value; . = inactive; ? = inconclusive; / = no result given. An excerpt weighted towards active compounds, which were near 1.3% of everything screened. Unless noted, calls come from the whole dose curve; as a rule, active = well fitted curve in the direction sought with a large enough effect; inconclusive = small, poorly fitted or top-dose-only effect, or another doubt; inactive = no such curve, though single readings can be large; an effect the other way counts as inactive or inconclusive.
SMILES,Mito fusion act,IL-2 act,p53 reactivator,BRCA1 expr up,TCR activator
Cc1ccc(S(=O)(=O)/N=C(/NC(=S)Nc2ccccc2)c2ccccc2)cc1,.,.,?,?,.
O=C(OCC(=O)N1CCOCC1)c1ccccc1Cc1ccccc1,.,.,?,2µM,.
CN(C)/C=C/C(=O)c1cnc(-c2ccccc2Cl)s1,.,.,.,6.3µM,.
CCC1CCCCN1C(=O)c1ccc2nc(Cc3ccc(OC)cc3)oc2c1 (stereo not given),.,.,.,11.2µM,.
CCNc1ccc(/C=C/c2ccnc3ccccc23)cc1,/,/,/,.,/
Cc1cccc(-c2nnc(-c3ccccc3)o2)c1,.,.,11µM,.,.
N#CCC(=O)N/N=C/c1ccc(OS(=O)(=O)c2ccccc2)cc1,.,.,.,.,.
Cc1ccccc1OCC(=O)NCC(=O)OCc1cccc2ccccc12,/,/,/,.,/
CC(=O)Nc1ccc(C(=O)OCCc2ccccc2)cc1,.,.,?,5µM,.
Oc1ccc(Br)cc1C=Nc1cccn2cc(-c3ccccc3)nc12,.,.,?,6.3µM,.
O=C(Nc1ccc2c(c1)OCO2)c1cnc2n(c1=O)CCS2,.,.,?,2.51µM,.
O=C(O)c1cc(C2CC2)nn1-c1ccccc1,.,.,.,.,.
CC(C)C(=O)Nc1cccc(-c2csc(-c3ccccc3)n2)c1,?,.,?,.,.
O=C(COc1ccc(Br)cc1Cl)NC(=O)Nc1ccc2c(c1)OCCO2,.,.,.,11µM,.
O/C(=C\c1nc2ccccc2[nH]1)c1cccs1,.,.,?,12.6µM,.
Cc1csc(NC(=O)c2ccccc2)n1,.,.,.,3.2µM,.
O=C(Nc1nc(-c2ccccn2)cs1)c1cc(Cl)ccc1[N+](=O)[O-],.,.,35.5µM,.,.
O=C(COc1ccc(Br)cc1Br)NC(=O)NC1CCCC1,.,.,.,11µM,.
NNC(=O)c1ccc(C(=O)N(c2ccccc2)c2ccccc2)cc1,/,/,/,.,/
Cc1ccc(-c2ccc(CCC(=O)O)n2-c2cccc(C(=O)O)c2)cc1,.,.,?,7.1µM,.
O=C1C(Cc2ccccc2)Nc2ncnc(N3CCc4ccccc4C3)c2N1Cc1ccc(Cl)cc1 (stereo not given),10µM,.,.,.,.
COc1ccc2cc(CCNC(=O)c3cc4ccccc4o3)c(=O)[nH]c2c1,.,.,.,.,.
O=C(Nc1ccc(NC(=O)C2CC2)cn1)c1ccccc1Cl,.,.,?,13µM,.
CC1=C(C(=O)N2CCCCC2)C(c2cccc(Cl)c2)n2c(nc3ccccc32)N1 (stereo not given),/,/,/,.,/
O=S(=O)(c1ccccc1C(F)(F)F)N1CCN(c2nc(-c3cccs3)nc3ccccc23)CC1,/,/,/,.,/
SMILES,Mito fusion act,IL-2 act,p53 reactivator,BRCA1 expr up,TCR activator
COc1ccc(Nc2nc(-c3ccccc3)c3ccccc3n2)cc1,25µM,.,.,.,.
c1ccc(NC2=Nc3cccc4cccc2c34)cc1,.,.,.,.,.
Cc1ccc2oc3ccccc3c(=O)c2c1,/,.,/,.,.
O=C1CCCc2[nH]c(=O)c(C(=O)NCc3ccccc3)cc21,/,/,/,.,/
O=C(COC(=O)c1ccc(-c2ccc([N+](=O)[O-])cc2)o1)NC(=O)NC12CC3CC(CC(C3)C1)C2,10µM,.,?,.,.
Cc1oc2c(C)c3oc(=O)c(CCC(=O)O)c(C)c3cc2c1-c1ccccc1,3.5µM,.,.,.,.
COc1ccc(NC(=O)Nc2cccc(C)n2)c(OC)c1,.,.,.,.,.
COC(=O)c1c(-c2ccc(C)cc2)csc1NC(=O)C1CC=CCC1C(=O)O (stereo not given),.,.,?,11.2µM,.
Cc1nc(Nc2ccccc2Cl)sc1C(=O)Nc1ccccc1,15.8µM,.,.,.,.
CC1(C)CC(=O)c2cnc(N3CCN(c4ccccc4)CC3)nc2C1,.,.,.,.,.
O=C(Nc1ccc(N2CCCC2)c(Cl)c1)c1ccc([N+](=O)[O-])cc1,.,.,.,.,.
O=C(OCc1cccc(F)c1)c1ccc2c(c1)-c1ccccc1C2=O,.,.,?,11.2µM,.
O=C(COc1ccccc1F)NNC(=O)c1cccc(-n2cccc2)c1,.,.,.,.,.
Brc1ccccc1-c1nnc(-c2cccnc2)o1,.,.,?,.,.
Cc1cc(C)n(CC(C)NC(=O)c2cc(COc3ccc(F)c(F)c3)on2)n1 (stereo not given),.,.,/,.,.
CC1(c2nnc(-c3ccccc3)o2)CC(c2cccc(Cl)c2)=NO1 (stereo not given),3.2µM,.,.,.,.
C=C1NN(Cc2ccccc2)C(=O)N1c1ccc(OCc2ccccc2)cc1,/,/,/,.,/
CCOC(=O)c1c(-c2ccc(C)cc2)csc1NC(=O)CCN1CC(C)OC(C)C1 (stereo not given),12.6µM,.,.,.,.
Cc1nc2oc3ccc(F)cc3c(=O)c2cc1C(=O)O,.,.,.,.,.
Nn1c(Nc2ccccc2)nc2ccccc21,.,.,?,10µM,.
N#C/C(=C\c1cccs1)C(=O)Nc1ccccn1,.,.,.,10µM,.
CCCNC(=O)/C=C/c1ccc(C(C)C)cc1,.,.,?,13µM,.
Cc1cc(C)nc(N/N=C/c2ccccc2)n1,.,.,.,.,.
CCOC(=O)c1ccc(NC(=O)c2ccccc2)cc1,.,.,?,2.8µM,.
CCOC(=O)c1ccc(COC(=O)c2ccc3c(c2)-c2ccccc2C3=O)cc1,.,.,.,.,.
SMILES,Mito fusion act,IL-2 act,p53 reactivator,BRCA1 expr up,TCR activator
CC(C)c1ccc(CNc2ncccn2)cc1,.,.,.,11.2µM,.
O=S(=O)(c1cccc(Br)c1)N1CCN(c2nc(-c3cccs3)nc3ccccc23)CC1,/,/,/,.,/
COCCN1C(=O)c2[nH]nc(-c3ccccc3O)c2C1c1ccc(OCc2ccccc2)c(OC)c1 (stereo not given),/,/,/,.,/
CCc1ccc(/C=C2/SC(=S)N(CCC(=O)Nc3cccnc3)C2=O)cc1,.,54,/,.,.
O=C(NCC(O)c1ccccc1)c1cccs1 (stereo not given),.,.,.,7.1µM,.
O=C(O)c1cnn(-c2nc(-c3ccc(Br)cc3)cs2)c1C(F)(F)F,.,.,?,5µM,.
CNc1nc(-c2ccc3c(c2)CCN3C(=O)c2ccc(F)cc2)cs1,.,.,.,.,.
CC(=O)Nc1ccc(S(=O)(=O)O)c2cc(S(=O)(=O)O)c(N=Nc3ccc(N=Nc4ccc(S(=O)(=O)O)cc4)c4ccc(S(=O)(=O)O)cc34)c(O)c12,/,/,/,.,/
CCOc1ccc(Nc2c3ccccc3nc3ccccc23)cc1,.,.,.,.,.
CCOc1cccc(C2C=C(c3ccc4c(c3)OCO4)NC(c3ccccc3Cl)N2)c1O (stereo not given),/,/,/,.,/
O=C(NCC1CCOCC1)c1ccc2nc(Cc3cccc(Cl)c3)oc2c1,.,.,.,10µM,.
CCn1cc(C(=O)N2CCN(c3cccc(Cl)c3)CC2)c(=O)c2cc(S(=O)(=O)N3CCOCC3)ccc21,/,/,/,.,/
Cc1ccc(S(=O)(=O)N2CCN(c3nc(-c4cncs4)nc4ccccc34)CC2)cc1,/,/,/,.,/
CCN(c1cccc(C)c1)c1ncnc2nc[nH]c12,.,.,.,.,.
COC(=O)c1ccc(CSc2nnc(C)s2)cc1,.,.,.,.,.
CC(=O)Nc1ccc(S(=O)(=O)N(C)CC(=O)N/N=C/c2ccncc2)cc1,22µM,.,.,.,.
CC(=O)Nc1ccc(C(=O)OCc2ccc(Br)cc2)cc1,16µM,.,.,.,.
Nc1nc(=S)c2n[nH]nc2[nH]1,/,/,/,.,/
CCCCN1C(=O)C(O)(c2c[nH]c3ccccc23)c2cc(Br)ccc21 (stereo not given),/,/,/,.,/
O=C(O)c1ccc(-c2nnc(-c3cccc(Br)c3)o2)cc1,?,.,?,2.8µM,.

# Bioassay records: PubChem BioAssay, National Center for Advancing Translational Sciences (NCATS)
